Bioassay records: PubChem, National Center for Advancing Translational Sciences (NCATS)
nsP2pro primary: inhibitors of chikungunya virus nsP2 protease | FRET peptide cleavage, nsP2pro, fluorescence 1 h | AID 1964107 | Potency, µM (series often up to 24.9 µM), actives largely listed as inhibitors | Q8JUX6 | 1.1% of 31,000 active; note: nearly all actives have a fitted effect of over 60% in size
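Purified recombinant nsP2pro (150 nM final) in 10 mM Tris-HCl pH 8.0 with 0.01% Tween 20 was preincubated 15 min at room temperature with compound (7 concentrations, up to 25 uM). FRET peptide 2 substrate (2.5 uM final) was then added; fluorescence was read after 1 h.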
nsP2 cell sec: secondary cell-based test for CHIKV nsP2 protease inhibitors; shares compounds with nsP2pro primary; cell-based CHIKV nsP2 protease reporter assay; Potency, µM (doses to about 51.1 µM), hits mostly inhibitors; 10% of 450 active; AID 1964100; note: nearly all actives have a fitted effect of over 70% in size
NSP2 full ctr: inhibits full-length CHIKV NSP2 enzyme. Potency, µM (top dose mostly 50.7 µM), usual class: inhibitors. Full-length CHIKV NSP2 protease enzymatic counterscreen. shares compounds with nsP2pro primary. 39% of 410 active; note: nearly all actives have a fitted effect of over 65% in size
Furin counter: selectivity counter-screen for CHIKV nsP2 protease inhibitors: human furin; shares compounds with nsP2pro primary; Recombinant human furin enzymatic counterscreen, fluorogenic substrate; Potency, µM (series often up to 50.6 µM), usual class: inhibitors; 6% of 410 active
nsP2 NS23 pep: blocks CHIKV nsP2 protease cleavage of endogenous NS2/3 peptide | shares compounds with nsP2pro primary | AID 1964103 | 34% of 410 active | Potency, µM (top dose mostly 51 µM), most hits filed as inhibitors | Purified CHIKV nsP2 protease, endogenous NS2/3 peptide cleavage; note: nearly all actives have a fitted effect of over 55% in size
Papain counter: papain protease inhibition, counterscreen for nsP2pro inhibitors; AID 1964104; Potency, µM (doses to about 51 µM), actives largely listed as inhibitors; 5% of 410 active; purified papain protease activity, enzymatic inhibition; shares compounds with nsP2pro primary
Target sequence (P00784 whole entry, looked up): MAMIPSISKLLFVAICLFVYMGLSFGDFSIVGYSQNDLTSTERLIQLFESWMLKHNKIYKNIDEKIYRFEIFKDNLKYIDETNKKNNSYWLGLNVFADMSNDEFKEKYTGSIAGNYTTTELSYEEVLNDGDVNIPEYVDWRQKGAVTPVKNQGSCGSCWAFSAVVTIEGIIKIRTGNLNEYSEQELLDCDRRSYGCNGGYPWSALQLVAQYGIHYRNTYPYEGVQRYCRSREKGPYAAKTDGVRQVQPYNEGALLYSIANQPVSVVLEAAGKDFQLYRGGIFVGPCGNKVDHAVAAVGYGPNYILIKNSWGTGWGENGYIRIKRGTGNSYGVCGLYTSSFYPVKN
nsP2pro conf qHTS: CHIKV nsP2 protease inhibition, confirmatory qHTS; Potency, µM (doses to about 25.5 µM), actives largely listed as inhibitors; AID 1964105; shares compounds with nsP2pro primary; CHIKV nsP2 protease enzymatic activity, qHTS; 43% of 410 active; note: nearly all actives have a fitted effect of over 75% in size
HCV NS3 counter: HCV NS3/4A protease inhibition, counterscreen. shares compounds with nsP2pro primary. HCV NS3/4A protease biochemical counterscreen. Potency, µM (series often up to 50.9 µM), most hits filed as inhibitors. 20% of 410 active; note: nearly all actives have a fitted effect of over 55% in size
A number is an active result; – = inactive; ? = inconclusive. The full list was thinned out, with hits kept by preference. Calls come from the whole dose curve.

SMILES	nsP2pro primary	others
COc1ccccc1C(=O)OCC#CCSc1nnc(-c2cccc3ccccc23)o1	–
Fc1ccc(-c2cccc(CN3CCOCC3)c2)c(Cl)c1	–
Cc1ccccc1Cn1cc(NC(=O)c2cc(-c3ccc(Cl)cc3)on2)cn1	–
Cc1cc(C)nc(NC(=S)N2CCN(c3cnccn3)CC2)c1	–
Cc1c(C(=O)OCC2CCCCO2)[nH]c2c1C(=O)CC(c1ccco1)C2 (centres undefined)	7.9µM	nsP2 cell sec=15µM;NSP2 full ctr=–;Furin counter=?;nsP2 NS23 pep=–;Papain counter=–;nsP2pro conf qHTS=–;HCV NS3 counter=–
COc1ccc(-c2noc(-c3cccnc3NCc3ccco3)n2)cc1	?	nsP2 cell sec=–
CCCN(CCC)C(=O)c1c2c(nc3ccccc13)C(=O)N(C1CCCCC1)C2	–
CCOC(=O)c1ccc(NC(=O)CN2CCCCC2)cc1	–
Cc1nc(NCCC2CCOC2)c2c(C)nn(C)c2n1 (centres undefined)	–
CC1=CC(=O)CC2C1(O)CCC(C)C21CC(c2ccoc2)OC1=O (centres undefined)	–
CCCOc1ccc(C(=O)NCC2OCCc3ccccc32)cc1 (centres undefined)	–
COCCOc1ccnc(-c2noc([C@@H]3CCCN3Cc3ccncc3)n2)c1	–
COc1ccc(-c2nc3ccc(NS(C)(=O)=O)cc3o2)cc1	–
O=C(Cc1nnc(-c2cc3ccccc3[nH]2)s1)Nc1cc(C(F)(F)F)ccc1Cl	–
Cc1ccc(C)c(N2CCN(c3nc4ccccc4n4nnnc34)CC2)c1	–
COc1ccc(C(=O)Nc2ccc3oc(-c4cccnc4)nc3c2)cc1	–
C/C=C/CN1C[C@@H](NC(=O)c2cccc(N(C)C)c2)C[C@H]1C(=O)NCC	–
O=[S+]1([O-])NC2(CCCN(Cc3c(F)cccc3Cl)C2)COc2ccccc21 (centres undefined)	–
C=CC(C)(CC/C=C(\C)C(=O)OC)OC1OC(COC(=O)CC(C)(O)CC(=O)O)C(OC2OC(CO)C(O)C(O)C2O)C(O)C1O (centres undefined)	–
COc1cc2c(cc1OCC1CC1)NC(=O)C21CCN(c2ncc(C(C)C)cn2)CC1	–
C[C@]12CC[C@H]3[C@@H]([C@H](O)CC4=CC(=O)CC[C@@]43C)[C@@H]1CC[C@@H]2O	–
CC(C)(C)OC(=O)N1CCN(c2ccc(NCc3ccc(-c4ccc(C#N)cc4)o3)nc2)CC1	–
CN(Cc1ccco1)c1ncnc2ccc(-c3ccoc3)cc12	–
CCOc1ccc(/C=C(\C#N)C(=O)Nc2sc3c(c2C(=O)OC)C(C(=O)OC)CC3)cc1OC (centres undefined)	0.849µM	nsP2 cell sec=–;NSP2 full ctr=?;Furin counter=–;nsP2 NS23 pep=5.8µM;Papain counter=–;nsP2pro conf qHTS=4µM;HCV NS3 counter=–
CC1CC2(O)OC(=O)C3=C2C(CCC3)[C@@]12C[C@@H](c1ccoc1)OC2=O (some centres undefined)	?	nsP2 cell sec=–;NSP2 full ctr=?;Furin counter=–;nsP2 NS23 pep=?;Papain counter=–;nsP2pro conf qHTS=–;HCV NS3 counter=1.8µM
SMILES	nsP2pro primary	others
NC(=O)C1CCN(c2ncc(-c3ccc4c(c3)OCCO4)s2)CC1	–
COc1ccccc1-c1ccc2c(n1)CN(Cc1ccccc1C)C(=O)CO2	–
COc1ccc(NC(=O)c2ccc3nc(CCc4ccccc4)oc3c2)cc1	–
COC(=O)C1=CO[C@@H](O[C@@H]2O[C@H](CO)[C@@H](O)[C@H](O)[C@H]2O)[C@@H]2C(C)CC(=O)[C@]12O (some centres undefined)	–
O=C(O)/C=C/c1ccc(O)c(O)c1	?	nsP2 cell sec=–;NSP2 full ctr=–;Furin counter=–;nsP2 NS23 pep=–;Papain counter=–;nsP2pro conf qHTS=–;HCV NS3 counter=?
O=C(Nc1ccc(-c2nc3ccccc3[nH]2)cc1)c1ccc2sccc2c1	–
CCN1CCN(c2ncc3c(n2)CCN(Cc2cc(F)cc(F)c2)C3)CC1	–
CO[C@@H](Cc1ccc(OCCc2nc(-c3ccccc3)oc2C)c2ccsc12)C(=O)O	9.9µM	nsP2 cell sec=–;NSP2 full ctr=–;Furin counter=–;nsP2 NS23 pep=–;Papain counter=?;nsP2pro conf qHTS=?;HCV NS3 counter=–
CCCCCCCCCCCCCCCCCCCC(=O)O	?	nsP2 cell sec=–;NSP2 full ctr=4.1µM;Furin counter=–;nsP2 NS23 pep=–;Papain counter=21µM;nsP2pro conf qHTS=2.8µM;HCV NS3 counter=–
O=C(NC1CCCCC1)[C@@H]1C[C@@H](O)CN1C1CCN(C(=O)c2ccccc2F)CC1	–
COc1ccc(CN2COc3ccc4c(oc(=O)c5ccccc54)c3C2)cc1OC	–
Nc1nccn2c(C3CCC(C(=O)O)CC3)nc(-c3cc4cccc(Cl)c4[nH]3)c12 (centres undefined)	–
NC(=O)c1c(NC(=O)C2CCCO2)sc2c1CCCC2 (centres undefined)	–
COC(=O)C1=COC(OC2OC(CO)C(O)C(O)C2O)C2C(C)CC(=O)C12O (centres undefined)	–
O=C(CCc1ccccc1)N1CCC(Cc2nncn2-c2ccccc2)C1 (centres undefined)	–
COc1ccc(Nc2ccc3c(n2)CN(Cc2ccccc2F)C(=O)CO3)cc1	–
CC(=O)OC1C(O)CC(O[C@@H]2O[C@H](CO)[C@@H](O)[C@H](O)[C@H]2O)C2CCC3C(=O)OC(c4ccoc4)CC3(C)C21 (some centres undefined)	?	nsP2 cell sec=–;NSP2 full ctr=–;Furin counter=–;nsP2 NS23 pep=–;Papain counter=–;nsP2pro conf qHTS=–;HCV NS3 counter=–
O=c1cc(-c2cccnc2)oc2c(NCCc3ccccn3)nccc12	–
C[C@@]1(O)CCN(Cc2cnc(NCC(=O)O)nc2)C[C@@H]1O	–
CC(=O)O[C@@]1(C)C[C@@H](O)[C@]2(O)C=CO[C@@H](O[C@@H]3O[C@H](CO)[C@@H](O)[C@H](O)[C@H]3O)[C@@H]21	–
COc1cc(-c2cc(-c3cccc(O)c3)cnc2N)cc(OC)c1OC	–
C/C=C/C1=CC2=C(CO1)C(=O)C(C)(OC(=O)c1c(C)cc(O)cc1OC)C(O)C2 (centres undefined)	–
COc1ccc(N2CC(NC(=O)COc3ccc4ccccc4c3)CC2=O)cc1OC (centres undefined)	–
COc1cc(/C=C/C(=O)OC2CC(OC(C)=O)C(OC(C)=O)C3C2CCC2C(=O)OC(c4ccoc4)CC23C)ccc1O[C@@H]1O[C@H](CO)[C@@H](O)[C@H](O)[C@H]1O (some centres undefined)	–
NC(N)=NCc1cccc(I)c1	–
